# Laboratory results from paper PMC11006913.
# Changes are numbered by the printed parent chain.
# How the values were obtained:
# Assay in all cases: PBM; 200 nM protein, PBS
# Conditions in all cases: dsDNA, one strand shown
# SIX6 [1] = target: T1, SIX6 (Homo sapiens, UniProt O95475 114-200, L167I)
# T1 sequence: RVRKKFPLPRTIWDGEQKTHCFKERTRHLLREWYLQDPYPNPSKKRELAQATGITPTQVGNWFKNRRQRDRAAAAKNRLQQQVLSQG
# SIX6 [2] = target: T2, SIX6 (Homo sapiens, UniProt O95475 114-200, L143V)
# T2 sequence: T1 sequence with L30V, I54L
# SIX6 [3] = target: T3, SIX6 (Homo sapiens, UniProt O95475 114-200, H141N)
# T3 sequence: T1 sequence with H28N, I54L
# SIX6 [4] = target: T4, SIX6 (Homo sapiens, UniProt O95475 114-200, T165P)
# T4 sequence: T1 sequence with T52P, I54L
# SIX6 [5] = target: T5, SIX6 (Homo sapiens, UniProt O95475 114-200, L167M)
# T5 sequence: T1 sequence with I54M
# SIX6 [6] = target: T6, SIX6 (Homo sapiens, UniProt O95475 114-200, L143M)
# T6 sequence: T1 sequence with L30M, I54L
# SIX6 [7] = target: T7, SIX6 (Homo sapiens, UniProt O95475 114-200, L143I)
# T7 sequence: T1 sequence with L30I, I54L
# SIX6 [8] = target: T8, SIX6 (Homo sapiens, UniProt O95475 114-200, T165G)
# T8 sequence: T1 sequence with T52G, I54L
# SIX6 [9] = target: T9, SIX6 (Homo sapiens, UniProt O95475 114-200, T139Q)
# T9 sequence: T1 sequence with T26Q, I54L
# SIX6 [10] = target: T10, SIX6 (Homo sapiens, UniProt O95475 114-200, T165A)
# T10 sequence: T1 sequence with T52A, I54L
# SIX6 [11] = target: T11, SIX6 (Homo sapiens, UniProt O95475 114-200, L167V)
# T11 sequence: T1 sequence with I54V
# SIX6 [12] = target: T12, SIX6 (Homo sapiens, UniProt O95475 114-200)
# T12 sequence: T1 sequence with I54L
# SIX6 [13] = target: T13, SIX6 (Homo sapiens, UniProt O95475 114-200, T165I)
# T13 sequence: T1 sequence with T52I, I54L
Sequence,binding signal (SIX6 [1]),binding signal (SIX6 [2]),binding signal (SIX6 [3]),binding signal (SIX6 [4]),binding signal (SIX6 [5]),binding signal (SIX6 [6]),binding signal (SIX6 [7]),binding signal (SIX6 [8]),binding signal (SIX6 [9]),binding signal (SIX6 [10]),binding signal (SIX6 [11]),binding signal (SIX6 [12]),binding signal (SIX6 [13])
GGTATCAA,"11.6 upbm affinity estimate (log intensity, higher = more binding, comparable within an allelic series)","10.6 upbm affinity estimate (log intensity, higher = more binding, comparable within an allelic series)","11.7 upbm affinity estimate (log intensity, higher = more binding, comparable within an allelic series)","9.74 upbm affinity estimate (log intensity, higher = more binding, comparable within an allelic series)","11 upbm affinity estimate (log intensity, higher = more binding, comparable within an allelic series)","11.4 upbm affinity estimate (log intensity, higher = more binding, comparable within an allelic series)","10.6 upbm affinity estimate (log intensity, higher = more binding, comparable within an allelic series)","11.6 upbm affinity estimate (log intensity, higher = more binding, comparable within an allelic series)","11.5 upbm affinity estimate (log intensity, higher = more binding, comparable within an allelic series)","11.6 upbm affinity estimate (log intensity, higher = more binding, comparable within an allelic series)","11.4 upbm affinity estimate (log intensity, higher = more binding, comparable within an allelic series)","11.4 upbm affinity estimate (log intensity, higher = more binding, comparable within an allelic series)","11.4 upbm affinity estimate (log intensity, higher = more binding, comparable within an allelic series)"
CCGCAGCG,"8.92 upbm affinity estimate (log intensity, higher = more binding, comparable within an allelic series)","8.95 upbm affinity estimate (log intensity, higher = more binding, comparable within an allelic series)","8.92 upbm affinity estimate (log intensity, higher = more binding, comparable within an allelic series)","9.03 upbm affinity estimate (log intensity, higher = more binding, comparable within an allelic series)","8.98 upbm affinity estimate (log intensity, higher = more binding, comparable within an allelic series)","8.95 upbm affinity estimate (log intensity, higher = more binding, comparable within an allelic series)","8.96 upbm affinity estimate (log intensity, higher = more binding, comparable within an allelic series)","8.86 upbm affinity estimate (log intensity, higher = more binding, comparable within an allelic series)","8.88 upbm affinity estimate (log intensity, higher = more binding, comparable within an allelic series)","8.92 upbm affinity estimate (log intensity, higher = more binding, comparable within an allelic series)","8.99 upbm affinity estimate (log intensity, higher = more binding, comparable within an allelic series)","8.96 upbm affinity estimate (log intensity, higher = more binding, comparable within an allelic series)","8.92 upbm affinity estimate (log intensity, higher = more binding, comparable within an allelic series)"
GGCGACCC,"8.98 upbm affinity estimate (log intensity, higher = more binding, comparable within an allelic series)","8.85 upbm affinity estimate (log intensity, higher = more binding, comparable within an allelic series)","9.03 upbm affinity estimate (log intensity, higher = more binding, comparable within an allelic series)","8.9 upbm affinity estimate (log intensity, higher = more binding, comparable within an allelic series)","8.99 upbm affinity estimate (log intensity, higher = more binding, comparable within an allelic series)","9.09 upbm affinity estimate (log intensity, higher = more binding, comparable within an allelic series)","8.97 upbm affinity estimate (log intensity, higher = more binding, comparable within an allelic series)","9.01 upbm affinity estimate (log intensity, higher = more binding, comparable within an allelic series)","9.15 upbm affinity estimate (log intensity, higher = more binding, comparable within an allelic series)","9.04 upbm affinity estimate (log intensity, higher = more binding, comparable within an allelic series)","8.91 upbm affinity estimate (log intensity, higher = more binding, comparable within an allelic series)","9.01 upbm affinity estimate (log intensity, higher = more binding, comparable within an allelic series)","9.02 upbm affinity estimate (log intensity, higher = more binding, comparable within an allelic series)"
ATGTATCG,"11 upbm affinity estimate (log intensity, higher = more binding, comparable within an allelic series)","10.3 upbm affinity estimate (log intensity, higher = more binding, comparable within an allelic series)","11 upbm affinity estimate (log intensity, higher = more binding, comparable within an allelic series)","10 upbm affinity estimate (log intensity, higher = more binding, comparable within an allelic series)","10.6 upbm affinity estimate (log intensity, higher = more binding, comparable within an allelic series)","10.8 upbm affinity estimate (log intensity, higher = more binding, comparable within an allelic series)","10.4 upbm affinity estimate (log intensity, higher = more binding, comparable within an allelic series)","11 upbm affinity estimate (log intensity, higher = more binding, comparable within an allelic series)","11.1 upbm affinity estimate (log intensity, higher = more binding, comparable within an allelic series)","11 upbm affinity estimate (log intensity, higher = more binding, comparable within an allelic series)","10.7 upbm affinity estimate (log intensity, higher = more binding, comparable within an allelic series)","10.9 upbm affinity estimate (log intensity, higher = more binding, comparable within an allelic series)","10.8 upbm affinity estimate (log intensity, higher = more binding, comparable within an allelic series)"
GGATATCC,"11 upbm affinity estimate (log intensity, higher = more binding, comparable within an allelic series)","10.2 upbm affinity estimate (log intensity, higher = more binding, comparable within an allelic series)","10.9 upbm affinity estimate (log intensity, higher = more binding, comparable within an allelic series)","9.51 upbm affinity estimate (log intensity, higher = more binding, comparable within an allelic series)","10.6 upbm affinity estimate (log intensity, higher = more binding, comparable within an allelic series)","10.9 upbm affinity estimate (log intensity, higher = more binding, comparable within an allelic series)","10.2 upbm affinity estimate (log intensity, higher = more binding, comparable within an allelic series)","11 upbm affinity estimate (log intensity, higher = more binding, comparable within an allelic series)","11 upbm affinity estimate (log intensity, higher = more binding, comparable within an allelic series)","10.8 upbm affinity estimate (log intensity, higher = more binding, comparable within an allelic series)","10.9 upbm affinity estimate (log intensity, higher = more binding, comparable within an allelic series)","11 upbm affinity estimate (log intensity, higher = more binding, comparable within an allelic series)","10.9 upbm affinity estimate (log intensity, higher = more binding, comparable within an allelic series)"
CGCAAGCG,"8.99 upbm affinity estimate (log intensity, higher = more binding, comparable within an allelic series)","9.04 upbm affinity estimate (log intensity, higher = more binding, comparable within an allelic series)","8.99 upbm affinity estimate (log intensity, higher = more binding, comparable within an allelic series)","9.04 upbm affinity estimate (log intensity, higher = more binding, comparable within an allelic series)","9.02 upbm affinity estimate (log intensity, higher = more binding, comparable within an allelic series)","9.01 upbm affinity estimate (log intensity, higher = more binding, comparable within an allelic series)","9.04 upbm affinity estimate (log intensity, higher = more binding, comparable within an allelic series)","8.96 upbm affinity estimate (log intensity, higher = more binding, comparable within an allelic series)","9.04 upbm affinity estimate (log intensity, higher = more binding, comparable within an allelic series)","8.95 upbm affinity estimate (log intensity, higher = more binding, comparable within an allelic series)","8.92 upbm affinity estimate (log intensity, higher = more binding, comparable within an allelic series)","9.01 upbm affinity estimate (log intensity, higher = more binding, comparable within an allelic series)","8.97 upbm affinity estimate (log intensity, higher = more binding, comparable within an allelic series)"
CAGCCCCG,"8.86 upbm affinity estimate (log intensity, higher = more binding, comparable within an allelic series)","8.79 upbm affinity estimate (log intensity, higher = more binding, comparable within an allelic series)","8.86 upbm affinity estimate (log intensity, higher = more binding, comparable within an allelic series)","8.88 upbm affinity estimate (log intensity, higher = more binding, comparable within an allelic series)","8.84 upbm affinity estimate (log intensity, higher = more binding, comparable within an allelic series)","8.78 upbm affinity estimate (log intensity, higher = more binding, comparable within an allelic series)","8.82 upbm affinity estimate (log intensity, higher = more binding, comparable within an allelic series)","8.82 upbm affinity estimate (log intensity, higher = more binding, comparable within an allelic series)","8.98 upbm affinity estimate (log intensity, higher = more binding, comparable within an allelic series)","8.8 upbm affinity estimate (log intensity, higher = more binding, comparable within an allelic series)","8.86 upbm affinity estimate (log intensity, higher = more binding, comparable within an allelic series)","8.8 upbm affinity estimate (log intensity, higher = more binding, comparable within an allelic series)","8.81 upbm affinity estimate (log intensity, higher = more binding, comparable within an allelic series)"
ATATCATC,"11.3 upbm affinity estimate (log intensity, higher = more binding, comparable within an allelic series)","10.5 upbm affinity estimate (log intensity, higher = more binding, comparable within an allelic series)","11.2 upbm affinity estimate (log intensity, higher = more binding, comparable within an allelic series)","10 upbm affinity estimate (log intensity, higher = more binding, comparable within an allelic series)","10.8 upbm affinity estimate (log intensity, higher = more binding, comparable within an allelic series)","11.1 upbm affinity estimate (log intensity, higher = more binding, comparable within an allelic series)","10.5 upbm affinity estimate (log intensity, higher = more binding, comparable within an allelic series)","11.3 upbm affinity estimate (log intensity, higher = more binding, comparable within an allelic series)","11.3 upbm affinity estimate (log intensity, higher = more binding, comparable within an allelic series)","11.2 upbm affinity estimate (log intensity, higher = more binding, comparable within an allelic series)","11 upbm affinity estimate (log intensity, higher = more binding, comparable within an allelic series)","11.1 upbm affinity estimate (log intensity, higher = more binding, comparable within an allelic series)","11.1 upbm affinity estimate (log intensity, higher = more binding, comparable within an allelic series)"
GATCGATA,"11 upbm affinity estimate (log intensity, higher = more binding, comparable within an allelic series)","10.3 upbm affinity estimate (log intensity, higher = more binding, comparable within an allelic series)","11 upbm affinity estimate (log intensity, higher = more binding, comparable within an allelic series)","9.87 upbm affinity estimate (log intensity, higher = more binding, comparable within an allelic series)","10.5 upbm affinity estimate (log intensity, higher = more binding, comparable within an allelic series)","10.8 upbm affinity estimate (log intensity, higher = more binding, comparable within an allelic series)","10.4 upbm affinity estimate (log intensity, higher = more binding, comparable within an allelic series)","11 upbm affinity estimate (log intensity, higher = more binding, comparable within an allelic series)","11.2 upbm affinity estimate (log intensity, higher = more binding, comparable within an allelic series)","10.9 upbm affinity estimate (log intensity, higher = more binding, comparable within an allelic series)","10.8 upbm affinity estimate (log intensity, higher = more binding, comparable within an allelic series)","10.9 upbm affinity estimate (log intensity, higher = more binding, comparable within an allelic series)","10.8 upbm affinity estimate (log intensity, higher = more binding, comparable within an allelic series)"
